Screening data: PubChem BioAssay, National Center for Advancing Translational Sciences (NCATS)
A selection: hits, their analogues and other compounds. The true share with any hit is near 7.3%.
NPC1 promoter act = NPC1 promoter activation; Huh7 NPC1 promoter luciferase reporter, 24 h; Potency, µM (top dose mostly 9.22 µM), inactives show top-dose activation, hits mostly activators; 320,000 tested, 2.4% active; AID 485313; note: % of control where 0% means no effect; nearly all actives have a fitted effect of over 60% in size
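Huh7 reporter cells (NPC1 promoter driving luciferase) are dosed with compound for 24 h at 37 °C, 5% CO2; luciferase detection reagent is then added and luminescence measured after 10 min at ambient temperature.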
FLuc modulator = inhibits or activates purified firefly luciferase, miR-21 counter-screen. purified FLuc, Km substrates, luminescence inhibition. 360,000 tested, 6.9% active. Potency, µM (doses to about 57.5 µM), inactives show at the top dose activity change, negative = inhibition, hits mostly inhibitors;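 note: plate controls were vehicle for no effect and reference inhibitor for full effect; nearly all actives have a fitted effect of over 55% in size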
Target sequence (P08659 whole entry, looked up): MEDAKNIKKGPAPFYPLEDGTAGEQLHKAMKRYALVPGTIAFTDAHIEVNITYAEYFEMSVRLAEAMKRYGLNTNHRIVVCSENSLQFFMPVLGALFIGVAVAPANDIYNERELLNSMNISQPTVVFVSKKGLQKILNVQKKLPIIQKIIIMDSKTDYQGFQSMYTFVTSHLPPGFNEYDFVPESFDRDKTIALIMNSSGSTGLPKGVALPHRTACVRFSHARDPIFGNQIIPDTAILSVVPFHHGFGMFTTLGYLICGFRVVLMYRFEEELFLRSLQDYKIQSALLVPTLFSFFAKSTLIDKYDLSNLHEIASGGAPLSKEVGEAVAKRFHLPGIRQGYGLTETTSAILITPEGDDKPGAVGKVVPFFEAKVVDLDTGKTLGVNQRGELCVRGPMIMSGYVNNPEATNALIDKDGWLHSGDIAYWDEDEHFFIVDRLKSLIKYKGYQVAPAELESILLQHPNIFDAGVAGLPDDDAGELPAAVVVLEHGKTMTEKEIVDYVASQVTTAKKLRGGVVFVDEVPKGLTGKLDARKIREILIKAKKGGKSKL
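Purified P. pyralis luciferase (10nM final) with 10uM D-luciferin and 10uM ATP (Km levels) in 50mM Tris acetate pH 7.5, 10mM Mg acetate, 0.01% Tween-20, 0.05% BSA; qHTS 6-point titration, ~60 µM downward; luminescence read.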
ELG1 genotoxic = induces genotoxicity in HEK293T cells with luciferase-tagged ELG1; AID 504466; Potency, µM (titrated, usually from 46 µM), for the others: top-dose activity change, positive = activation, usual class: activators; HEK293T ELG1-luciferase reporter, luminescence, 16 h; 330,000 tested, 1.3% active; note: % of control where 0% means no effect; nearly all actives have a fitted effect of over 60% in size
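Screening used a luciferase reporter fused to human ELG1 in HEK293T cells. Luminescence was read on a CCD plate imager after 16 hr exposure and 30 min ONE-Glo incubation.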
Rab9 prom act = activators of Rab9 promoter | 320,000 tested, 2.8% active | Potency, µM (series often up to 9.22 µM), for inactives: at the top dose activation, negative = inhibition, usual class: activators | Huh7 Rab9 promoter-luciferase reporter, luminescence, 24 h | AID 485297; note: % of control where 0% means no effect; nearly all actives have a fitted effect of over 60% in size
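Huh7 reporter line, Rab9 promoter upstream of luciferase. Compound exposure 24 h at 37 °C in reduced-serum medium with 10% FBS. Read-out: luminescence.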
SMN2 splice enh = enhancers of SMN2 splice variant expression; HEK293 SMN2-luciferase splicing reporter, luminescence, 30-36 h; Potency, µM (top dose mostly 46.1 µM), inactives show at the top dose activity change, positive = activation, most hits filed as activators; 210,000 tested, 2.8% active; AID 1458; note: % of control where 0% means no effect; nearly all actives have a fitted effect of over 55% in size
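qHTS luciferase splicing reporter: luminescence rises when SMN2 exon 7 is included in transfected HEK293 cells. Compound exposure lasted 30-36 h at 37C, with 4.5 mM final sodium butyrate as control, followed by a ONE-Glo read.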
Luc counter = counter-screen: inhibitors of Kinase-Glo firefly luciferase. Q27757. 200,000 tested, 0.28% active. AID 1379. Potency, µM (highest dose often 38.3 µM), without a hit: top-dose activity change, negative = inhibition, hits mostly inhibitors. Kinase-Glo luciferase, ATP luminescence, 8 min; note: % is set by controls: 0 for no effect and ±100 for the full control effect; nearly all actives have a fitted effect of over 60% in size
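Inhibition of Kinase-Glo luciferase light generation was assessed at 10 uM ATP in pH 7.2 imidazole buffer, with luminescence measured after eight minutes at ambient temperature.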
* = called active by the depositor; ? = inconclusive; . = not tested or not shown; [ ] = remark or other dose. Calls come from the whole dose curve; as a rule, active = well fitted curve in the direction sought with a large enough effect; inconclusive = small, poorly fitted or top-dose-only effect, or another doubt; inactive = no such curve, though single readings can be large; an effect the other way counts as inactive or inconclusive. Potency is the fitted concentration of half-maximal effect.

SMILES	NPC1 promoter act	FLuc modulator	ELG1 genotoxic	Rab9 prom act	SMN2 splice enh	Luc counter
CC/C(C)=N\Nc1nc(-c2cc3cc(OC)ccc3oc2=O)cs1	?	17µM*	17%	?	.	.
COc1ccc(C2CC(c3ccccc3)=NN2c2ccc(S(N)(=O)=O)cc2)cc1OC (stereo not drawn)	-5%	-1%	1%	-3%	-1%	2%
CCC(C)N(C(=O)CSc1nc(C)nc2ccccc12)C1CCS(=O)(=O)C1 (stereo not drawn)	1%	-3%	-6%	1%	.	.
COc1ccc2nc(N3CCCCC3)c(/C=C3\SC(=S)NC3=O)cc2c1	-3%	17µM*	-5%	-1%	.	.
CSc1ccc(C2c3[nH]c4ccccc4c3CCN2C(=O)c2cc(C)n(C)n2)cc1 (stereo not drawn)	9%	17µM*	?	?	?	1%
COC(=O)c1ccc(NC(=O)Cc2ccc(C)cc2)cc1	5%	0%	1%	4%	-11%	-4%
Cc1c(CCNC(=O)c2ccc(C(C)(C)C)cc2)sc2nc(-c3ccc(F)cc3)nn12	.	-3%	.	.	.	.
CCOc1ccc2nc(N3C(=O)CNC3=S)sc2c1	0.71µM*	0.85µM*	21µM*	0.56µM*	.	.
O=C(N/N=C/c1cccnc1)c1ccc2c(c1)OCO2	?	8.5µM*	?	?	.	.
O=C(CSc1ccc(F)cc1)Nc1ccccc1N1CCOCC1	-6%	4%	-3%	-4%	.	.
O=C(O/N=C(\c1ccccc1)c1ccncc1)c1ccccc1F	-1%	-1%	-1%	-3%	3%	-3%
Cc1nnc(SCC(=O)N2CC(=O)Nc3ccccc32)n1Cc1ccccc1	0%	-1%	2%	-3%	-6%	-3%
COc1ccc(-c2n(CC(=O)OC3CC(C)CCC3C(C)C)c3ccccc3[n+]2C)cc1 (stereo not drawn)	-9%	-8%	-3%	-12%	.	3.5µM*
COc1ccccc1/C=C/C(=O)N1CCOCC1	0%	3%	3%	0%	-16%	-3%
CC(=O)c1cccc(Nc2cc(C)nc3c(C)cc(C)cc23)c1	-1%	-1%	5%	-5%	11%	1%
Cc1[nH]c2ccccc2c1/C=N/Nc1nncn1N	6%	2.1µM*	?	?	20%	1%
CCOC(=O)c1ccccc1NC(=O)Cn1cnc2c(oc3ccccc32)c1=O	.	?	.	.	-19%	-1%
CC(=O)CSc1nnc(Cc2ccc([N+](=O)[O-])cc2)o1	-5%	-1%	3%	-6%	8%	2%
O=C(c1cc2nc(-c3ccco3)cc(C(F)(F)F)n2n1)N1CCCCCC1	-2%	21µM*	-16%	7%	-11%	2%
Cc1ccc(-c2ccc(S(=O)(=O)N3CC(C)OC(C)C3)cc2)cc1 (stereo not drawn)	-2%	0%	0%	-6%	.	.
Oc1cccc(/C=N/N2CCCCC2)c1O	-3%	9.5µM*	?	-16%	.	.
Cc1ccc(-n2nnc3c(SCC(=O)NCC4CCCO4)ncnc32)cc1 (stereo not drawn)	8%	5.4µM*	13%	-1%	-5%	-1%
C(=N\n1cnnc1)/c1ccc(N2CCOCC2)cc1	1%	?	12%	7%	2%	11%
C[C@@H](C(=O)Nc1ccc2c(c1)OCCO2)n1c(=O)[nH]c2ccccc2c1=O	3%	15µM*	?	18%	.	.
CCOC(=O)C1=CN(Cc2ccco2)S(=O)(=O)N(C)C1c1cccc(OC)c1 (stereo not drawn)	.	.	1%	.	.	.
SMILES	NPC1 promoter act	FLuc modulator	ELG1 genotoxic	Rab9 prom act	SMN2 splice enh	Luc counter
COc1ccccc1OCCNC(=O)c1cccc(S(=O)(=O)N2CCN(C)CC2)c1	-4%	13µM*	12%	1%	.	.
O=C(COc1cccc2cccnc12)N/N=C/c1ccc(O)cc1	-4%	17µM*	-5%	1%	12%	5%
COc1ccc(/C=C/C(=O)Nn2cnnc2)cc1	-4%	15µM*	2%	-7%	57%	-10%
O=C1c2ccccc2C(=O)N1CCOc1ccccc1Br	28%	24µM*	?	?	.	.
COc1ccc2c(c1)CCC/C2=N\Nc1nc(C(=O)NN)cs1	22%	1.3µM*	5%	2%	.	.
COc1ccccc1C(=O)NCCC(=O)Nc1nc2ccccc2[nH]1	2%	-14%	23µM*	-2%	.	.
CCCc1ccc2oc(C(=O)N3CCN(CCC(N)=O)CC3)c(C)c2c1	-6%	1%	6%	0%	.	.
Cc1c(S(=O)(=O)Nc2ccc3c(c2)OCCO3)c(=O)n(C)c(=O)n1C	6%	-1%	-1%	6%	-28%	-1%
CCc1ccc(CNc2ccc3c(c2)ncn3CC)cc1	2.5µM*	11µM*	?	2.5µM*	.	.
COc1cc(/C=C2\C(=O)N(c3ccccc3)N=C2C)ccc1Oc1ccc([N+](=O)[O-])cc1[N+](=O)[O-]	0%	?	2%	4%	-18%	-1%
COc1ccc(CN2CCN(Cc3cccc(OC)c3)C(CCO)C2)cc1 (stereo not drawn)	-3%	2%	-3%	-3%	.	5%
CCc1ncc(/C=C2\C(=O)Nc3ccccc32)[nH]1	?	13µM*	6%	?	.	.
COc1ccc2nc(NC(C)=O)sc2c1	2.2µM*	12µM*	?	2.5µM*	14µM*	-9%
O=C(N/N=C/c1ccc2nccnc2c1)c1ccncc1	-8%	?	-1%	0%	.	.
Cc1cc(/C=C2/C(=O)N(C)C(=S)N2C)ccc1N1CCCC1	?	4.8µM*	?	?	13µM*	-3%
O=C(Nc1ccc2c(c1)C(=O)N(CC1CCCO1)C2=O)c1cccc(Br)c1 (stereo not drawn)	0%	11µM*	-4%	11%	-17%	-2%
S=c1[nH]ncn1/N=C/c1ccc(Br)cc1	0%	?	7%	-1%	-13%	-1%
CCc1ccc(NS(=O)(=O)c2cc(OC)ccc2OC)cc1	-5%	0%	0%	-4%	6%	-3%
COC(=O)c1sc(NC(=O)CSc2nnc(Cn3nnc4ccccc43)n2C)nc1C	-2%	-2%	?	-13%	-12%	2%
N#C/C(=C\c1ccc[nH]1)C(=O)Nc1ccccc1F	1.3µM*	?	12µM*	0.5µM*	.	.
CCCCCOC(=O)c1[nH]c2c(c1C)C(=O)C(C(=O)OC)C(C)C2 (stereo not drawn)	20%	11µM*	23%	?	-5%	-3%
CC1CCN(C(=O)c2cccc(NC(=O)c3nsc4ccccc34)c2)CC1	.	3.4µM*	.	.	.	.
O=C(NCCCN1CCCC1=O)NC1CCCCC1	6%	-1%	2%	1%	-5%	0%
